Shown are actives, neighbours in structure and some others; about 1.1% of the full set was active somewhere.
F-actin modifier: cytoskeleton assembly modification; HUVEC TNFa F-actin phalloidin imaging, high content; actives 0.18% (n = 91,000); inhibition, % at 2 µM;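 active means inhibition above the batch mean plus 3 SD and confirmed as a hit by visual image inspection, cut at about 30% in these data, passing the limit was not always enough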
VCAM1 TNFa inh: reduces TNF alpha induced VCAM1 expression in HUVEC | inhibition, % at 2 µM | HUVEC TNFa-induced VCAM-1 immunofluorescence, high-content imaging | AID 802 | actives 0.48% (n = 95,000);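 active means inhibition above the batch mean plus 3 SD, with images confirmed as a hit by eye, cut at about 37% in these data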;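 further: 0% = TNF-stimulated DMSO wells and 100% = unstimulated control wells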
E-sel TNF inh: blocks E-selectin expression induced by TNF alpha; HUVEC TNFa-induced E-selectin immunofluorescence, high content; inhibition, % at 2 µM; actives 0.71% (n = 120,000);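 active means inhibition above the batch mean plus 3 SD, and confirmed as a hit on visual image review, cut at about 43% in these data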;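 further: 0% = TNF-stimulated DMSO wells and 100% = unstimulated control wells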
TNFa cytotox: toxic to HUVEC cells under TNF alpha stimulation; HUVEC TNFalpha-stimulated, Hoechst cell count, imaging; cell count reduction, % at 2 µM; actives 0.17% (n = 93,000); AID 848;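 active means cell count reduction exceeding the screen mean by over 5 SD, scaled to untreated wells per plate, cut at about 78% in these data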;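 further: cells counted after 24 h of TNF alpha exposure following the 1 h pretreatment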
* marks the source's active call; other numbers are inactive results.

`Cc1nn(CC(=O)Nc2ccc(C(=O)N(C)C)cc2)c(=O)c2ccccc12` gave F-actin modifier 34.3*, VCAM1 TNFa inh -4.1, E-sel TNF inh 9.5 and TNFa cytotox -13.9.
Screening Cc1ccc(-n2nnnc2SCc2nnc(-c3ccccc3Br)o2)c(C)c1 returned E-sel TNF inh -42.5.
Brc1ccc(C2=CC(c3cccs3)n3ncnc3N2)cc1 (configuration not stated) was read as F-actin modifier -1.0, VCAM1 TNFa inh 3.7, E-sel TNF inh 99.9* and TNFa cytotox 14.9.
For CCN1C(=O)/C(=C\c2cn(-c3ccccc3)nc2-c2cccnc2)SC1=S the results were E-sel TNF inh 83.3*.
Screening COC(=O)c1sccc1NC(=O)c1ccc(C)s1 returned F-actin modifier 2.0, VCAM1 TNFa inh 29.9, E-sel TNF inh -40.7 and TNFa cytotox -16.0.
For NC(=O)COC(=O)CCCc1c[nH]c2ccccc12 the results were F-actin modifier -55.8, VCAM1 TNFa inh 93.9* and TNFa cytotox 79.3*.
For CC1CCCN(C(=O)C(Cc2ccccc2)n2cccc2)C1 (configuration not stated) the results were F-actin modifier -14.8, VCAM1 TNFa inh 12.9 and TNFa cytotox 5.8.
Fc1cccc(F)c1CSc1nc2ccccc2[nH]1 was read as VCAM1 TNFa inh -9.4, E-sel TNF inh 74.8* and TNFa cytotox -30.1.
`CNc1nc(OCC(F)(F)F)nc(N2CCN(C34CC5CC(CC(C5)C3)C4)CC2)n1` gave F-actin modifier 6.9, VCAM1 TNFa inh -23.2, E-sel TNF inh -34.3 and TNFa cytotox -20.2.
`N#Cc1cc2sc3nnc(-c4ccncc4)n3c2cc1C#N` gave E-sel TNF inh 57.5*.
c1ccc(OCCOCCSc2ncccn2)cc1 was read as F-actin modifier 6.3, VCAM1 TNFa inh 7.0, E-sel TNF inh -5.7 and TNFa cytotox -17.8.
Screening Cc1ccc(Cl)cc1NC1=C/C(=N\S(=O)(=O)c2cccs2)c2ccccc2C1=O returned F-actin modifier 8.9, VCAM1 TNFa inh 90.6*, E-sel TNF inh 28.9 and TNFa cytotox 27.7.
Screening N#CC(C#N)=C1C=CC=CN1/C(=C\c1ccccc1Cl)C(=O)c1ccccc1 returned E-sel TNF inh 68.7*.
`C=CCCCOc1ccc(C(=O)O)cc1` gave F-actin modifier -36.7, VCAM1 TNFa inh 76.5*, E-sel TNF inh -7.2 and TNFa cytotox 35.4.
For O=C(CN1C(=O)c2ccccc2C1=O)N1CCN(c2nnc(-c3ccccc3)c3ccccc23)CC1 the results were F-actin modifier -11.2, VCAM1 TNFa inh 5.4, E-sel TNF inh -7.9 and TNFa cytotox -6.6.
Screening Nn1c(CN2CCCCC2)nc2ccccc2c1=O returned F-actin modifier -9.3, VCAM1 TNFa inh 13.9, E-sel TNF inh 50.7* and TNFa cytotox 0.0.
For Cc1ccc(C(=O)C(C)OC(=O)c2n[nH]c(=O)c3ccccc23)cc1 (configuration not stated) the results were F-actin modifier -3.0, VCAM1 TNFa inh -0.3, E-sel TNF inh -61.8 and TNFa cytotox -18.7.
Cc1cccc(C)c1NC(=O)C1(NC(=O)C2CCCN2C(=O)OC(C)(C)C)CCCCC1 (configuration not stated) was read as F-actin modifier -22.7, VCAM1 TNFa inh 47.3 and TNFa cytotox 16.8.
Screening O=C1CCC(c2ccccc2)N1C(=O)c1cccnc1 (configuration not stated) returned F-actin modifier 7.4, VCAM1 TNFa inh 6.3, E-sel TNF inh -16.3 and TNFa cytotox -29.5.
`COc1ccc(CC(=O)N2CCN=C2SC)cc1` gave F-actin modifier 5.2, VCAM1 TNFa inh 3.0, E-sel TNF inh 6.3 and TNFa cytotox -31.2.
Screening Cc1ccc(SCCC(=O)Nc2ccccc2C(=O)NC(C)C)cc1 returned E-sel TNF inh 66.7*.
`COc1ccc2[nH]c(=O)c(CN(C(=O)c3ccncc3)C(C)C)cc2c1` gave F-actin modifier 48.4*, VCAM1 TNFa inh 95.4*, E-sel TNF inh 4.4 and TNFa cytotox -77.1.
Cc1ccc2[nH]c(=O)c(CN(CCCN3CCOCC3)C(=O)Nc3cccc(Cl)c3)cc2c1 was read as E-sel TNF inh -1.8.
`COCC(=O)NC1CCN(C(=O)NCc2ccccc2)CC1` gave F-actin modifier 6.3, VCAM1 TNFa inh 0.2, E-sel TNF inh 8.0 and TNFa cytotox -4.8.
Screening Cc1ccc(C(=O)OCC(=O)N2CCc3ccccc32)cc1 returned F-actin modifier 18.3, VCAM1 TNFa inh -7.6, E-sel TNF inh -5.5 and TNFa cytotox -4.5.
`NC(=O)[C@@H]1CCCNc2c(I)cc([N+](=O)[O-])cc2C(=O)N[C@@H](CCCN=C(N)N)C(=O)N[C@@H](CCCN=C(N)N)C(=O)N1` gave E-sel TNF inh -23.2.
`O=C(Nc1ccccc1)c1cccnc1N1CCCC1` gave F-actin modifier -19.9, VCAM1 TNFa inh 12.6, E-sel TNF inh 20.1 and TNFa cytotox 14.0.
Cc1ccccc1CS(=O)(=O)c1nnc([C@H](Cc2ccccc2)NC(=O)OC(C)(C)C)o1 was read as F-actin modifier 20.3, VCAM1 TNFa inh 74.9*, E-sel TNF inh 19.0 and TNFa cytotox 9.3.
Screening C/C(=N\NC(=O)CC1N=C(Cc2ccccc2)NNC1=O)c1ccc(C)cc1 (configuration not stated) returned F-actin modifier -17.2, VCAM1 TNFa inh 15.1, E-sel TNF inh 100.0* and TNFa cytotox 51.5.
Screening O=C(NNC(=O)c1ccccc1-n1cccc1)c1ccc(Cl)cc1 returned VCAM1 TNFa inh -19.3, E-sel TNF inh 54.2* and TNFa cytotox 9.3.
For COc1cccc(C(=O)Nc2ccc(N3CCN(S(C)(=O)=O)CC3)cc2)c1 the results were F-actin modifier -2.5, VCAM1 TNFa inh 1.8, E-sel TNF inh -17.8 and TNFa cytotox -18.0.
For Cc1ccc2cc(C#N)c(N3CCCN(C(=O)C4CCCO4)CC3)nc2c1C (configuration not stated) the results were E-sel TNF inh 5.6.
For Cc1ccc(CS(=O)(=O)Cc2ccc(C(=O)NCc3ccco3)o2)cc1 the results were F-actin modifier 4.8, VCAM1 TNFa inh -6.8, E-sel TNF inh 8.4 and TNFa cytotox -40.9.
CC(C)CCN1CC(C(=O)NCCC2=CCCCC2)CC1=O (configuration not stated) was read as F-actin modifier 67.9*, VCAM1 TNFa inh -4.9, E-sel TNF inh -10.0 and TNFa cytotox -17.6.
COc1ccccc1-c1cn(S(=O)(=O)c2ccc(C)cc2)nc1N was read as F-actin modifier -7.3, VCAM1 TNFa inh 91.2*, E-sel TNF inh -9.3 and TNFa cytotox -18.9.
For Clc1ccc(-n2ncc3c(NCc4ccco4)ncnc32)cc1 the results were E-sel TNF inh -21.7.
`COc1ccc(OCC2CNC(=O)O2)cc1` (configuration not stated) gave E-sel TNF inh 96.0*.
CCOC(=O)C1CCCN(c2ncnc3c2cnn3-c2ccc(Cl)cc2)C1 (configuration not stated) was read as VCAM1 TNFa inh -39.7, E-sel TNF inh 62.8* and TNFa cytotox -1.3.

Bioassay records as filed in PubChem.
